Screening results from PubChem.
D3 ag: D3 dopamine receptor (human) agonism. D3R DiscoveRx beta-arrestin cells, luminescence, 90 min. P35462. 0.58% of 410,000 active. max activation, %; in the data active = max activation above about 30%; note: 0% is about no effect
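Cells at 1500/well, incubated overnight, then treated with pinned compounds (dopamine as control) for 90 min at 37 degrees C. DiscoveRx reagent added for 30 - 60 minutes at room temperature; luminescence read.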
D1 PAM: human D1 dopamine receptor positive modulation | P21728 | HEK293 TREx D1 cells, calcium flux, dopamine EC20 potentiation | potentiation, % at 10 µM | 0.036% of 360,000 active; in the data active = potentiation above about 30%; note: 0% is about no effect
Target sequence (P21728 whole entry, looked up): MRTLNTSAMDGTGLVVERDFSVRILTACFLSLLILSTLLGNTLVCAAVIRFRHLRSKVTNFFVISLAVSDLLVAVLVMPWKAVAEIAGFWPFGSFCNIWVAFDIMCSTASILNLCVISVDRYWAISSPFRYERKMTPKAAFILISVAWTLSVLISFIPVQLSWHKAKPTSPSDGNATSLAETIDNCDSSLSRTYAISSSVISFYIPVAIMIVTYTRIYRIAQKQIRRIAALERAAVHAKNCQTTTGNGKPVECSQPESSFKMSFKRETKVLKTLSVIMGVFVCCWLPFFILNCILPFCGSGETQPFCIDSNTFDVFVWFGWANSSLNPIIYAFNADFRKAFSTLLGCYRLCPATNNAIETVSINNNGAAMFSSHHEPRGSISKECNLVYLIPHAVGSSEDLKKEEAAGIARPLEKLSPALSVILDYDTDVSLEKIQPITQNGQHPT
D1 ag: human D1 receptor agonism. P21728. HEK293 T-REx D1 cells, calcium flux, agonist mode. activation, % at 2 µM. 1% of 360,000 active; in the data active = activation above about 30%; note: 0% is about no effect
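Tetracycline-induced HEK293 TREx D1 cells, force-coupled to calcium signalling, were dye-loaded with a no-wash calcium kit. Compound was pin-added after a 10 s baseline. Fluorescence was read kinetically at 1 cycle/s for 180 s, with calcium rises flagged as agonism.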
D1 antagonist: blocks dopamine activation of the human D1 receptor. P21728. HEK293 TREx D1 cells, calcium flux, dopamine EC80; hits give low values. activity change, negative = inhibition, % at 10 µM. 3.2% of 360,000 active. AID 504652; in the data active = activity change below about -30%; note: % is set by controls: 0 for no effect and ±100 for the full control effect
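Antagonism measured as reduced calcium response to an EC80 dopamine addition following 180 s compound pre-read; cells were inducible HEK293 Trex D1 plated overnight at 30 C, read kinetically at 1 cycle/sec.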
DRD3 antagonist: D3 dopamine receptor (human) antagonism; P35462; D3R cells, DiscoveRx beta-arrestin luminescence, antagonist mode; hits give low values; max response, negative = inhibition, %; 2.5% of 360,000 active; AID 652054; in the data active = max response below about -50%; inconclusive = no clear call, values can overlap the other calls; note: % is set by controls: 0 for no effect and ±100 for the full control effect
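Cells plated overnight at 1500 cells/well, then exposed to library compounds with dopamine controls for 90 minutes at 37 degrees C. DiscoveRx reagent added for 30–60 minutes at room temperature; luminescence read, quantitative HTS format.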
Starred values were filed as active, the others as inactive; ? = inconclusive; / = not tested or not shown; ! = repeats disagree. Hits are enriched below; roughly 6% of the tested compounds scored in any of these assays.

SMILES | D3 ag | D1 PAM | D1 ag | D1 antagonist | DRD3 antagonist
CCc1ccc(CNC(=O)CCCn2c(=O)c3cccn3c3cccnc32)cc1 | -10 | 0 | 8 | 5 | -14
Nc1ccccc1Nc1ccc([N+](=O)[O-])cc1[N+](=O)[O-] | 4 | 0 | 2 | -3 | 4
O=C(NC1CCCC1)c1nc(-c2ccco2)oc1-c1ccccc1 | -2 | / | / | / | 29
N#CC1=C(N)Oc2cc(N)ccc2C1c1cccnc1 (stereo unspecified) | 4 | -2 | 0 | -3 | -11
CC(=O)NC(c1ccccc1)c1c(O)ccc2ccccc12 (stereo unspecified) | 34* | -5 | 4 | 12 | -7
COc1ccc(OCCN2CCC(C(=O)NC(c3ccc(Cl)cc3)c3ncccc3C)CC2)cc1 (stereo unspecified) | -19 | / | / | / | -73*
Cn1cnc(S(=O)(=O)N2CCCCC2c2cc(C(=O)NCc3ccc(F)cc3)no2)c1 (stereo unspecified) | -16 | / | / | / | -4
Cc1ccc(O)c(NC(=O)c2cc(-c3ccccc3O)no2)c1 | 3 | 7 | 15 | -31* | /
CCN(CCCNC(=O)c1ccc(Sc2ccc(Cl)cc2)c(NC(C)=O)c1)c1cccc(C)c1 | -5 | 3 | -3 | 39 | /
Cc1ccc(-n2nc3c(c2NC(=O)c2cccs2)CS(=O)(=O)C3)cc1C | -13 | 2 | 4 | 1 | -66*
COc1ccccc1CN1C[C@@H]2C[C@@H](c3cccc(C)n3)N3CCC[C@@]23C1=O | 7 | -3 | 2 | -6 | 5
COc1ccc(Cc2noc(CN3CCN(c4ccc(Cl)cn4)CC3)n2)cc1OC | -6 | -4 | 15 | -31* | -10
O=S(=O)(c1ccc(Cl)cc1)N(CCCN1CCOCC1)Cc1cccs1 | -7 | -8 | 1 | -11 | -80*
CCOC(=O)C(NC(=O)c1cccc(Cl)c1)(OCc1ccc(F)cc1)C(F)(F)F (stereo unspecified) | 11 | -3 | 13 | -35* | -6
COc1cccc(-c2cc(C(=O)Nc3nc4ccccc4s3)c3ccccc3n2)c1 | -29 | -1 | 3 | 8 | -59*
CN(C)c1ccc(/C=C(/C(=O)c2ccc(Cl)cc2Cl)n2cncn2)cc1 | -3 | 0 | 200* | -50* | 3
O=C(c1cccn1-c1nnc(N2CCCC2)s1)N1CCN(c2ccccc2)CC1 | 9 | -4 | 1 | -1 | /
Cc1ccc(S(=O)(=O)c2nnn3c2nc(N(C)Cc2ccccc2)c2cc(Cl)ccc23)cc1C | 1 | -1 | 5 | -3 | /
O=C(NCCN1CCOCC1)c1ccc(Cl)cc1 | -71 | 6 | -1 | 8 | -69*
O=C(NC1CC2CCCC(C1)N2Cc1ccccc1)C1CCCCC1 (stereo unspecified) | -5 | -4 | 0 | 2 | -65*
COc1ccccc1/C=N/NC(=O)c1ccc(NC(=O)c2ccccc2Br)cc1 | 1 | -2 | 10 | -28 | 1
CCOC(=O)N1CCN(C/C(C)=C/c2ccccc2)CC1 | -10 | -5 | 2 | -11 | ?
Cc1cccc(NC(=O)C2CCN(S(=O)(=O)c3ccc(F)cc3)CC2)c1C | 4 | -1 | 3 | -5 | /
O=C1C2C(c3cccc(/C=C/c4ccccc4)c3)CC=CC2C(c2ccc(C(F)(F)F)cc2)N1Cc1ccccc1 (stereo unspecified) | -8 | -4 | 5 | 36 | -12
Cc1cccc(-c2cc(C(=O)Nc3ccncc3)c3ccccc3n2)c1 | 35* | -7 | 0 | -41* | 100
SMILES | D3 ag | D1 PAM | D1 ag | D1 antagonist | DRD3 antagonist
O=S1(=O)N=C(N=Nc2c(O)[nH]c3ccccc23)c2ccccc21 | -2 | 0 | 4 | -34* | -23
O=C(Nc1ccc(OC(F)(F)F)cc1)Nc1cccnc1 | 2 | -12 | 21 | -27 | 8
CC1CCN(CCc2nc3cc(NC(=O)NC4CCCCC4)ccc3n2C)CC1 | -28 | -9 | 0 | 1 | -86*
CC(OC(=O)CCCN=C1NS(=O)(=O)c2ccccc21)C(=O)Nc1ccc(F)c(F)c1F (stereo unspecified) | -17 | -3 | 33* | -1 | -2
O=C(/C=C/c1ccccc1)NCCSCc1ccc(Cl)cc1 | 4 | -8 | 7 | -1 | -2
CN(C)CCCN(C(=O)CCc1ccccc1)c1nc2ccc(F)cc2s1 | -28 | -7 | 32* | -6 | -15
O=C(c1nc2ccc(Cl)cn2c1CN1CCC(O)CC1)N1CCc2ccccc2C1 | -6 | -1 | 1 | 39 | -15
CCN(CC)S(=O)(=O)c1ccc(/C=C/C(=O)O)cc1 | -4 | -2 | 2 | 4 | 4
CCCOC1(C(F)(F)F)NC(=O)N(c2ccc(Cl)cc2)C1=O (stereo unspecified) | -18 | -6 | 1 | -18 | /
O=C(Nc1ccc(-c2csc(Nc3ccccc3)n2)cc1)c1cccc(C(F)(F)F)c1 | -7 | -5 | 3 | -47* | 30
CCCN(CCC)CC(O)Cn1cc(/C=C/C(=O)c2ccc(OC)cc2)c2ccccc21 (stereo unspecified) | -17 | 7 | 128* | -41* | /
O=C(c1ccc2c(c1)N(Cc1c(F)cccc1Cl)C(=O)c1ccccc1S2)N1CCOCC1 | 6 | 2 | -1 | 25 | /
CN1CCC(N(C)S(=O)(=O)c2ccc(NC(=O)COc3ccc(Cl)cc3)cc2)CC1 | -15 | -3 | 48* | -18 | -17
CCCN(CCC)C(=O)CSc1nc2n[nH]c(C)c2c(=N)n1-c1ccc(OC)cc1 | 2 | -1 | 3 | -11 | 12
Cc1nn(CC(=O)NCCCN2CCC(Cc3ccccc3)CC2)c(=O)c2cc(-c3ccccc3)nn12 | 3 | -2 | -1 | -3 | -88*
CCN(CC)S(=O)(=O)c1ccc(C(=O)NNC(=O)c2cccs2)cc1 | 3 | -1 | 2 | -42* | 2
CC(=O)c1cccc(OCC(O)CNCC2COc3ccccc3O2)c1 (stereo unspecified) | 37* | -13 | 45* | -48* | -51*
NC(=O)c1ccc(NC(=O)CN2CCN(S(=O)(=O)c3ccc4ccccc4c3)CC2)cc1 | -5 | / | 7 | -5 | 56
Cc1ccc(N(C)C(=O)Cn2cnc3onc(-c4ccc(F)cc4)c3c2=O)cc1C | -4 | 6 | 0 | 2 | /
CC(=O)c1sc(N/N=C/c2cccc(O)c2)nc1C | -7 | -2 | -1 | 8 | -18
O=C(NCCc1ccc(Cl)cc1)c1ccc2c(c1)OCCO2 | 5 | -7 | 2 | -37* | 12
O=C1CC(c2c[nH]c3ccccc23)C(=O)N1c1ccccc1 (stereo unspecified) | 4 | -6 | -1 | -34* | 10
Cc1nc([N+](=O)[O-])c(Br)n1CC(=O)c1ccc(Cl)cc1 | -2 | -5 | 6 | -7 | -29
Cc1ccc(-c2nnc(Nc3ccc(Br)cc3)c3ccccc23)cc1S(=O)(=O)N1CCOCC1 | -9 | -6 | 2 | -14 | /
COc1ccc(NC(=O)c2ccc(S(=O)(=O)N(C)c3ccccc3)cc2)cc1S(=O)(=O)N1CCOCC1 | -3 | / | / | / | -4
O=c1[nH]c(CSc2nc3ccccc3[nH]2)nc2c1cnn2-c1ccccc1 | 3 | -6 | 16 | -37* | 3
